# Reference: the supplement of paper PMC12494721
# Where a name gives a salt, the structure may show the parent alone. Values without a mark were called inactive.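 The calls were made as follows: for the amine columns active = adjusted P below 0.05 in both replicates with a change the same way and a mean fold change under 0.8 or over 1.25; inactive = the rest.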
# System: Escherichia coli IAI1
# Assay: fold change of Putrescine concentration vs plate DMSO controls (fold change (ratio)); higher = more amine produced, active = hit call of the paper (significant change in both replicates, either direction)
# Conditions: 20 µM; incubation time: 27 h, anaerobic, 37 °C
# In short: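 Amine values are fold changes relative to DMSO-only wells on the same plate. They derive from 27 h, 37 °C anaerobic mGAM cultures of four gut bacterial strains in 80 µL wells, dosed at 20 µM final, or 50 µM final for sweeteners. Extraction of the whole culture, LC–triple-quadrupole MS in dynamic MRM mode, external calibration curves and within-batch drift correction were used, with 2 biological replicates averaged.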
row,Structure (SMILES),fold change of Putrescine concentration
1,C[C@@H]1C[C@@H]([C@H](O)CC2CC(=O)NC(=O)C2)C(=O)[C@@H](C)C1 [Cycloheximide],1.06
2,CCNC1(c2cccs2)CCCCC1=O (stereo unspecified) [Tiletamine hydrochloride],0.955
3,CCCC1COC(Cn2cncn2)(c2ccc(Cl)cc2Cl)O1 (stereo unspecified),0.977
4,ClC1C(Cl)C(Cl)C(Cl)C(Cl)C1Cl (stereo unspecified),1
5,CN1C[C@H](CNC(=O)OCc2ccccc2)C[C@@H]2c3cccc4c3c(cn4C)C[C@H]21 [Metergoline],1.04
6,O=[N+]([O-])O[C@@H]1CO[C@H]2[C@@H]1OC[C@@H]2O [Isosorbide mononitrate],0.959
7,C[N+]1(C)CCCCC1,1
8,N#Cc1nn(-c2c(Cl)cc(C(F)(F)F)cc2Cl)c(N)c1[S+]([O-])C(F)(F)F (stereo unspecified),1.05
9,COCC(=O)N(c1c(C)cccc1C)[C@H](C)C(=O)OC,1.02
10,Cc1cc(C(F)(C(F)(F)F)C(F)(F)F)ccc1NC(=O)c1cccc(I)c1C(=O)NC(C)(C)CS(C)(=O)=O,0.989
11,CC1C=CC=CCCC=CC=CC=CC=CC(OC2OC(C)C(O)C(N)C2O)CC2OC(O)(CC(O)C(O)CCC(O)CC(O)CC(O)CC(=O)OC(C)C(C)C1O)CC(O)C2C(=O)O (stereo unspecified) [Nystatine],0.999
12,CCOC(=O)CC(SP(=S)(OC)OC)C(=O)OCC (stereo unspecified),1.01
13,Fc1ccc([C@]2(Cn3cncn3)O[C@H]2c2ccccc2Cl)cc1 (racemic),0.935
14,O=C(Nc1ccccc1-c1ccc(Cl)cc1)c1cccnc1Cl,1
15,CCN(CC)c1nc(C)cc(OP(=S)(OC)OC)n1,1.02
16,O=C(O[C@H]1C[N+]2(CCCOc3ccccc3)CCC1CC2)C(O)(c1cccs1)c1cccs1 [Aclidinium bromide],1.08
17,CCC(C)(c1ccc(O)cc1)c1ccc(O)cc1 [Bisphenol B],0.976
18,CNC(=O)/C=C(\C)OP(=O)(OC)OC,0.968

row,Structure (SMILES),fold change of Putrescine concentration
1,CO/C=C(/C(=O)OC)c1ccccc1Oc1cc(Oc2ccccc2C#N)ncn1,1.04
2,C[C@@H]1CN([C@H]2CC[C@](C#N)(c3ccc(F)cc3)CC2)CC[C@]1(C(=O)O)c1ccccc1 [Levocabastine hydrochloride],1.02
3,O=C(O)c1nc(Cl)ccc1Cl,0.975
4,CCn1cc(C(=O)O)c(=O)c2cc3c(cc21)OCO3 [Oxolinic acid],0.59 (active)
5,CC(C)(C)C(O)(CCc1ccc(Cl)cc1)Cn1cncn1 (stereo unspecified),0.998
6,C[C@]12C=CC(=O)C=C1CC[C@@H]1[C@@H]2CC[C@@]2(C)[C@H]1CC[C@]2(C)O [Methandrostenolone],1.01
7,COP(=S)(OC)Oc1nc(Cl)c(Cl)cc1Cl,0.986
8,O=C(O)C(F)(F)C(F)(F)C(F)(F)C(F)(F)C(F)(F)C(F)(F)F [PFHpA (Perfluoroheptanoic acid)],1.03
9,OCC(O)CCl (racemic),0.975
10,CC(=O)O[C@H]1CC[C@@]2(C)C(=CC[C@@H]3[C@@H]2CC[C@]2(C)C(=O)CC[C@@H]32)C1 [Dehydroisoandosterone 3-acetate],1.08
11,CC(C)N(C(=O)COc1nnc(C(F)(F)F)s1)c1ccc(F)cc1,1
12,CC(=O)OCC(=O)[C@H]1CC[C@H]2[C@@H]3CC[C@H]4C[C@H](O)CC[C@]4(C)[C@H]3C(=O)C[C@]12C [Alfadolone acetate],1.22
13,C[C@]12CC[C@@H]3c4ccc(OC(=O)N(CCCl)CCCl)cc4CC[C@H]3[C@@H]1CC[C@@H]2O [Estramustine],1.01
14,CCC(=O)Nc1ccc(Cl)c(Cl)c1,1.01
15,O=P1(N(CCCl)CCCl)NCCCO1 (stereo unspecified) [Cyclophosphamide],1.01
16,Cc1cc(C(C#N)c2ccc(Cl)cc2)c(Cl)cc1NC(=O)c1cc(I)cc(I)c1O (stereo unspecified) [Closantel],1.19
17,COP(=S)(OC)SCN1C(=O)c2ccccc2C1=O,1.01
18,C#CCOc1ccc(CCNC(=O)C(OCC#C)c2ccc(Cl)cc2)cc1OC (stereo unspecified),1.05
